From PubChem BioAssay
Active and inactive are the calls of the source.

Columns and labels:
[1] = system: PRMT1 (protein arginine N-methyltransferase 1); assay: PRMT1 binders on small-molecule microarrays, primary screen, biochemical, small-molecule microarray, 635 nm fluorescence (AID 1088); details: small-molecule microarray binding, higher = more signal;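 note: binding of Prmt1 protein to compounds spotted on small-molecule microarray slides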
[2] = yeast growth modulation, basal conditions, primary screen, YJM789 clinical isolate, OD600, 24 h (AID 1089);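 note: growth of clinical yeast isolate S. cerevisiae YJM 789 seeded 1000 cells per well; test concentration not given here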; details: S. cerevisiae YJM789 growth, higher = more signal, called active from +8 up or from −8 down
[3] = fission yeast growth modulation, primary screen, strain 972, OD600, 24 h, no modulator (AID 1090);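 note: basal condition with compound alone and no growth modifier present; test concentration not given here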; details: S. pombe 972 growth, higher = more signal, called active from +8 up or from −8 down
[4] = S. cerevisiae growth modulation with rapamycin, primary screen, strain BY4716, OD600, 96 h (AID 1091); details: higher = more signal, called active from +8 up or from −8 down; note: test concentration not given here
[5] = target: Torsin-1A-interacting protein 2 (Homo sapiens) (UniProt Q8NFQ8); assay: LULL1 binders on small-molecule microarray, primary screen, cell lysate, human LULL1 lysate, 635/667 nm fluorescence (AID 1092); details: hLULL1 lysate binding, 635 nm fluorescence, higher = more signal;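 note: probe is lysate of COS7 cells overexpressing human LULL1; score merges per-feature 667 nm fluorescence with signal-to-noise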
[6] = E. coli growth modulation, two-sided OD650, primary screen, E. coli filamentation project, strain DRC41, 24 h (AID 1093); details: OD650, 24 h, higher = more signal, called active from +8 up or from −8 down;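 note: MC1000 strain lacking acrAB efflux and sulA so SOS filamentation is blocked; test concentration not given here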
[7] = small-molecule microarray binders of probe aLefty2, primary screen, biochemical, biotinylated probe, 635/667 nm fluorescence (AID 1094); details: higher = more signal;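 note: score merges spot fluorescence near 667 nm with spot signal-to-noise ratio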
[8] = system: Noggin (protein binding on small-molecule microarray); assay: Noggin binders on small-molecule microarray, primary screen, biochemical, 635/667 nm fluorescence (AID 1095); details: 635 nm fluorescence, higher = more signal;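 note: score merges 667 nm feature fluorescence with signal to noise over triplicate slides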
[9] = target: Neurogenic locus notch homolog protein 3 (Homo sapiens) (UniProt Q9UM47); assay: NOTCH3 binders on small-molecule microarray, primary screen, biochemical, 635/667 nm fluorescence (AID 1096); details: NOTCH3 binding, 635 nm fluorescence, higher = more signal
[10] = small-molecule microarray binders of probe aEGFR, primary screen, biochemical, biotinylated probe, 635/667 nm fluorescence (AID 1097); details: higher = more signal;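 note: probe is a biotinylated anti-EGFR antibody binding compounds printed on slides; score combines fluorescence near 667 nm and signal to noise of each spot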

Chain of Neurogenic locus notch homolog protein 3 (Homo sapiens) (Q9UM47 whole entry, looked up): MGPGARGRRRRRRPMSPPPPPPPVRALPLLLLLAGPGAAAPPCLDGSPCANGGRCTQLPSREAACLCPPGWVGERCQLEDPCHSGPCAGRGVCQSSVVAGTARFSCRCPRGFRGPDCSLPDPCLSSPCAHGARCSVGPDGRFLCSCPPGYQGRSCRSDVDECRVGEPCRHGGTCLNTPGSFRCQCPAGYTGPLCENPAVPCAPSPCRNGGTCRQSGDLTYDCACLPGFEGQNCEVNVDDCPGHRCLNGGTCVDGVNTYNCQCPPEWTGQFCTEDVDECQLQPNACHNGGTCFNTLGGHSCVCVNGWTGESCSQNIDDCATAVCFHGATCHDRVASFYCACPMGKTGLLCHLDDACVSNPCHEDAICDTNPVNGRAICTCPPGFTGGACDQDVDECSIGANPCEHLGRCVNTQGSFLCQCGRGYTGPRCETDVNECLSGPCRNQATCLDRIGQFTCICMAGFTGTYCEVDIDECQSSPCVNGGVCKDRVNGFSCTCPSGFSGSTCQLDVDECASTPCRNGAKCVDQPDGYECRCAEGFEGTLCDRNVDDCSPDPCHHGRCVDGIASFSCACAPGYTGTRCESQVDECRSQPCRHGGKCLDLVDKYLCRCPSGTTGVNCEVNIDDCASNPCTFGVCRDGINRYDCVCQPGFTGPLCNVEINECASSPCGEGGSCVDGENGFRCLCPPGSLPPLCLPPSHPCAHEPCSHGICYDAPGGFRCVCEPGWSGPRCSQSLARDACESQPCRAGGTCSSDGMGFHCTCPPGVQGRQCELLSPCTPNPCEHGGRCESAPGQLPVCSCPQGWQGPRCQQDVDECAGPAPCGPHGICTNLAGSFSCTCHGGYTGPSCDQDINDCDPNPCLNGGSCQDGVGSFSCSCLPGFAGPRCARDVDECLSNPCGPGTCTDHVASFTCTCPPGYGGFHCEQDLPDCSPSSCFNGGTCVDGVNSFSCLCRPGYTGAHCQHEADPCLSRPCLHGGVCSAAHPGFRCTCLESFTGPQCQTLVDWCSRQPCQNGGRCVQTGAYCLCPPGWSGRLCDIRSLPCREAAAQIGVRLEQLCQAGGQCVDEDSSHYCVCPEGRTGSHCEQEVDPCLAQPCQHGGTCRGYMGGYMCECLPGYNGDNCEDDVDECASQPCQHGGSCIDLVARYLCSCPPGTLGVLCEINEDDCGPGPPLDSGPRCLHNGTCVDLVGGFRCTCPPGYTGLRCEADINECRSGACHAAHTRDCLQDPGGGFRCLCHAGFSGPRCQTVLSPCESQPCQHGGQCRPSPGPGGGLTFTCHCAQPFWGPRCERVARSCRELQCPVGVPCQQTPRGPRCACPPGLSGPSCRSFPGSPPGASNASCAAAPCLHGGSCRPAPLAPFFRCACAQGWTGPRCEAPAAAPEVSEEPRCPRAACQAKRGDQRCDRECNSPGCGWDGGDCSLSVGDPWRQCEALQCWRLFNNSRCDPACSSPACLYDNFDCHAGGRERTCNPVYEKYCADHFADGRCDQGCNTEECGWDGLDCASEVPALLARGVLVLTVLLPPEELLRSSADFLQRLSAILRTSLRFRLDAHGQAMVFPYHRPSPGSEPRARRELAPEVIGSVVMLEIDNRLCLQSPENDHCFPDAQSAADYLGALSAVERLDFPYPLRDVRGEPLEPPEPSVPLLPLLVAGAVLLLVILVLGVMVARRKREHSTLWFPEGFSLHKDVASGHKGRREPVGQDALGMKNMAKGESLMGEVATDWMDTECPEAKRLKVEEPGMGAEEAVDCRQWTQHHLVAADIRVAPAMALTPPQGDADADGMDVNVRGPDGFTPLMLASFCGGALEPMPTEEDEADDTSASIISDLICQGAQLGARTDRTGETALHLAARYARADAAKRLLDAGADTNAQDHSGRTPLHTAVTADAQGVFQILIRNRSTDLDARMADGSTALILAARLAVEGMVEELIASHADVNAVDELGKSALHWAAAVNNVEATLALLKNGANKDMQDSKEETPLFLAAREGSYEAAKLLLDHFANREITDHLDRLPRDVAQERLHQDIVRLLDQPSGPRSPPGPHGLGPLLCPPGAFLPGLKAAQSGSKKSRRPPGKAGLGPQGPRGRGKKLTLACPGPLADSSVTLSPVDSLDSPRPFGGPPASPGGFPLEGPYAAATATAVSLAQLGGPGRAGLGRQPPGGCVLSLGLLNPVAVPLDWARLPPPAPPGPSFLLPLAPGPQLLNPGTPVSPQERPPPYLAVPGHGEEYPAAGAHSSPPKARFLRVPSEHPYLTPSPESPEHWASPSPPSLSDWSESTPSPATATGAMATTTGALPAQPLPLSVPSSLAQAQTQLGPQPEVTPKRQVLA
Chain of Torsin-1A-interacting protein 2 (Homo sapiens) (Q8NFQ8 whole entry, looked up): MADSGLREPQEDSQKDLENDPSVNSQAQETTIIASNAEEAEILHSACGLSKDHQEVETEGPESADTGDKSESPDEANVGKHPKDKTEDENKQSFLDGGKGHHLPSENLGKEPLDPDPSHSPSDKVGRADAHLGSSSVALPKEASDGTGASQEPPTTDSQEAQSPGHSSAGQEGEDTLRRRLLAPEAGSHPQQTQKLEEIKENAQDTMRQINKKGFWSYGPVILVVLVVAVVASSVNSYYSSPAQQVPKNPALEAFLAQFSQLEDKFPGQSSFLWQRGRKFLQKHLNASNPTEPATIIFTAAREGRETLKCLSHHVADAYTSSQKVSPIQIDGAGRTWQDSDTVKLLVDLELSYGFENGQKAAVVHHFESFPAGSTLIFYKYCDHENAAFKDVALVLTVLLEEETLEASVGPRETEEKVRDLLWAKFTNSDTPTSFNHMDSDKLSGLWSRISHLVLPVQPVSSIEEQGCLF

| Compound | composite z-score [1] | z-score [2] | z-score [3] | z-score [4] | composite z-score [5] | z-score [6] | composite z-score [7] | composite z-score [8] | composite z-score [9] | composite z-score [10] |
| --- | --- | --- | --- | --- | --- | --- | --- | --- | --- | --- |
| COCCOC(=O)N1C(=O)[C@@]2(c3cc(C#Cc4ccc(OC)cc4)ccc31)[C@H](C(N)=O)[C@H]1C(=O)O[C@H](c3ccccc3)[C@H](c3ccccc3)N1[C@@H]2c1ccc(OCCO)cc1 | 1.53 | 2.17 (inactive) | 0.719 (inactive) | 4.88 (inactive) | 2.75 | 1.31 (inactive) | -0.0757 | 1.43 | 1.07 | 0.0251 |
| COc1cc2c(cc1OC)CN(C(=O)[C@@H]1[C@H]3C(=O)O[C@H](c4ccccc4)[C@H](c4ccccc4)N3[C@H](c3ccc(OCCO)cc3)[C@@]13C(=O)Nc1ccc(C#CCCO)cc13)CC2 | 1.54 | 1.68 (inactive) | -0.283 (inactive) | 3.2 (inactive) | 3.38 | 2 (inactive) | 0.674 | 1.46 | 1.08 | 0.276 |
| CC(C)c1ccc(NN2C(C(O)c3ccccn3)C=CC3C(=O)N(c4ccccc4)C(=O)C32)cc1 (stereo not given) | 1.5 | 0.485 (inactive) | -0.951 (inactive) | -0.252 (inactive) | 3.7 | -0.405 (inactive) | 0.0038 | 1.7 | 1.05 | 0.154 |
| COCCCNC(=O)[C@@]1(Cc2ccccc2N=[N+]=[N-])N=C(c2ccc(OCCCO)cc2)O[C@H]1c1ccccc1CN=[N+]=[N-] | 1.56 | -0.873 (inactive) | 0.553 (inactive) | 6.93 (inactive) | 3.49 | 1.04 (inactive) | 0.235 | -0.0194 | 1.07 | 0.43 |
| CC(C)(C)OC(=O)CC[C@]1(C(=O)N2CCCCC2)N=C(c2ccc(OCCCO)cc2)O[C@H]1c1ccccc1CN=[N+]=[N-] | 1.54 | -4.42 (inactive) | -0.736 (inactive) | -0.279 (inactive) | 3.67 | 2.1 (inactive) | 0.694 | 0.743 | 1.05 | 0.314 |
| C[C@H]1NC(=O)C([C@@H](C)OCc2ccccc2)NC(=O)[C@@]23C(=O)N[C@@H](Cc4ccccc4)C2[C@H](C)[C@@]2(C)O[C@H]2C3/C=C/CC/C=C/CNC1=O (stereo not given in full) | -0.1 | 0.607 (inactive) | -0.657 (inactive) | 0.261 (inactive) | -0.147 | 2.13 (inactive) | -0.016 | 0.598 | -0.0089 | 0.0143 |
| CCCCC(=C=CC[C@H](O)c1cccc(OCCO)c1)C[C@H](O)COCc1ccccc1 | 0.494 | -0.646 (inactive) | -0.586 (inactive) | -1.15 (inactive) | 1.04 | 0.338 (inactive) | -0.195 | -0.0291 | -0.323 | -0.154 |
| COc1cc(C(O)C2C=CC3C(=O)N(C)C(=O)C3N2NC(=O)OC(C)(C)C)cc(OC)c1OC (stereo not given) | 1.09 | 0.61 (inactive) | 2 (inactive) | 1.15 (inactive) | 3.16 | -1.34 (inactive) | 0.604 | -0.23 | 0.697 | 0.561 |
| CC(C)NC(=O)[C@@H]1c2ccccc2C(=O)N(Cc2cc(C(F)(F)F)cc(C(F)(F)F)c2)[C@H]1c1ccc(CO)cc1 | 1.46 | -0.245 (inactive) | -0.593 (inactive) | -0.517 (inactive) | 2.4 | -0.216 (inactive) | -0.0107 | 0.598 | 1.04 | -0.0248 |
| CCOC(=O)C[C@H]1[C@H](OC(=O)Cc2ccc3c(c2)OCO3)[C@@H](NC(=O)c2ccccc2)c2cc(OCCCO)ccc2N1C(=O)c1ccc2ccccc2n1 | 0.4 | -2.25 (inactive) | -1.2 (inactive) | -0.433 (inactive) | 1.13 | 1.45 (inactive) | -0.0179 | 0.196 | 0.0199 | -0.147 |
| COC(=O)C(CC#Cc1ccc2c(c1)[C@]1(C(=O)N2)[C@H](c2ccc(O)cc2)N2[C@H](c3ccccc3)[C@H](c3ccccc3)OC(=O)[C@H]2[C@@H]1C(N)=O)C(=O)OC | -1.37 | -0.731 (inactive) | -0.55 (inactive) | -0.438 (inactive) | -0.759 | 2.23 (inactive) | -0.189 | -2.58 | -1.06 | 0.162 |
| COc1ccc([Si](C)(C)[C@H]2[C@H](CCn3cc(CCO)nn3)O[C@@]3(C(=O)N(Cc4cccc(N5C(=O)c6cccc7cccc5c67)c4)c4ccccc43)[C@@H]2C)cc1 | 1.46 | 0.502 (inactive) | 0.903 (inactive) | 27.7 (active) | 2.2 | 0.921 (inactive) | -0.288 | 1.03 | 0.79 | -0.142 |
| CN(C)CCCC[C@@H]1NC(=O)[C@H]2C[C@@H](C(=O)NCCCCCCNC(=O)CS)[C@@H](c3ccc(O)cc3)N2C1=O | 1.17 | -1.22 (inactive) | -0.225 (inactive) | -0.342 (inactive) | 3.31 | 0.937 (inactive) | -0.0785 | 1.58 | 0.196 | -0.173 |
| CC(C)C[C@@H]1NC(=O)[C@@]23C(=O)N[C@@H](Cc4ccccc4)C2[C@H](C)[C@@]2(C)O[C@H]2C3/C=C/C/C=C\CNC(=O)[C@@H]2CCCN2C1=O (stereo not given in full) | -0.653 | 0.0289 (inactive) | -0.151 (inactive) | -0.453 (inactive) | 0.0315 | -0.762 (inactive) | -0.223 | 0.326 | -0.46 | -0.121 |
